# Measurements from the supplement of paper PMC8728848.
# Shown is part of a subset that was picked to be rich in the strongest signals.
# B1: Gal 8 (Homo sapiens) (protein)
# chain: MLSLNNLQNIIYNPVIPYVGTIPDQLDPGTLIVICGHVPSDADRFQVDLQNGSSVKPRADVAFHFNPRFKRAGCIVCNTLINEKWGREEITYDTPFKREKSFEIVIMVLKDKFQVAVNGKHTLLYGHRIGPEKIDTLGIYGKVNIHSIGFSFSSDLQSTQASSLELTEISRENVPKSGTPQLQTVSPSWDLQGHGSETFCSVLWTRVFLEIAFCRPIGLTVASFQSLPFAARLNTPMGPGRTVVVKGEVNANAKSFNVDLLAGKSKDIALHLNPRLNIKAFVRNSFLQESWGEEERNITSFPFSPGMYFEMIIYCDVREFKVAVNGVHSLEYKHRFKELSSIDTLEINGDIHLLEVRSW
# Tests used:
# Assay in all cases: glycan array binding signal (z-score within array); higher = stronger binding
# Settings in all cases: glycan notation: IUPAC condensed, linker removed
# [1] = target: Fuc(a1-2)Gal(b1-3)GalNAc(a1-3)[Fuc(a1-2)]Gal(b1-4)Glc
# Outline: (§1)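 The binding signal is a Z-score computed within each array and averaged over linkers. Arrays of the same protein sequence at different concentrations or buffers were also averaged together. Data originate from 3228 arrays in the Consortium for Functional Glycomics database, kept only where the protein sequence was available.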
# [2] = target: Fuc(a1-2)Gal(b1-3)GlcNAc(b1-3)[Gal(b1-4)GlcNAc(b1-6)]Gal(b1-4)Glc
# Outline: as §1
# [3] = target: Fuc(a1-2)[Gal(a1-3)]Gal(b1-4)Glc
# Outline: as §1
# [4] = target: Fuc(a1-2)[Gal(a1-3)]Gal(b1-4)GlcNAc(b1-2)Man(a1-3)[Fuc(a1-2)[Gal(a1-3)]Gal(b1-4)GlcNAc(b1-2)Man(a1-6)]Man(b1-4)GlcNAc(b1-4)GlcNAc
# Outline: as §1
# [5] = target: Fuc(a1-2)[GalNAc(a1-3)]Gal(b1-4)GlcNAc(b1-2)Man(a1-3)[Fuc(a1-2)[GalNAc(a1-3)]Gal(b1-4)GlcNAc(b1-2)Man(a1-6)]Man(b1-4)GlcNAc(b1-4)GlcNAc
# Outline: as §1
# [6] = target: Fuc(a1-2)[GalNAc(a1-4)]Gal(b1-4)GlcNAc
# Outline: as §1
# [7] = target: Fuc(a1-3)[Gal(b1-4)]GlcNAc(b1-4)Gal(b1-4)[Fuc(a1-3)]GlcNAc(b1-4)Gal(b1-4)[Fuc(a1-3)]GlcNAc
# Outline: as §1
# Gal(a1-3)GalNAc = target: Gal(a1-3)GalNAc
# Outline: as §1
# [8] = target: Gal(b1-3)[Fuc(a1-4)]GlcNAc(b1-3)Gal(b1-4)[Fuc(a1-3)]GlcNAc
# Outline: as §1
# [9] = target: Gal(b1-3)[Fuc(a1-4)]GlcNAc(b1-6)GalNAc
# Outline: as §1
# [10] = target: Gal(b1-3)[Neu5Ac(b2-6)]GalNAc
# Outline: as §1
# [11] = target: Gal(b1-4)GlcNAc(b1-3)Gal(b1-4)GlcNAc(b1-2)Man(a1-3)[Gal(b1-4)GlcNAc(b1-3)Gal(b1-4)GlcNAc(b1-2)Man(a1-6)]Man(b1-4)GlcNAc(b1-4)[Fuc(a1-6)]GlcNAc
# Outline: as §1
# [12] = target: Gal(b1-4)GlcNAc(b1-3)Gal(b1-4)GlcNAc(b1-2)[Gal(b1-4)GlcNAc(b1-3)Gal(b1-4)GlcNAc(b1-6)]Man(a1-6)[Gal(b1-4)GlcNAc(b1-3)Gal(b1-4)GlcNAc(b1-2)Man(a1-3)]Man(b1-4)GlcNAc(b1-4)[Fuc(a1-6)]GlcNAc
# Outline: as §1
# [13] = target: Gal(b1-4)GlcNAc(b1-3)Gal(b1-4)GlcNAc(b1-3)Gal(b1-4)GlcNAc(b1-2)[Gal(b1-4)GlcNAc(b1-3)Gal(b1-4)GlcNAc(b1-3)Gal(b1-4)GlcNAc(b1-6)]Man(a1-6)[Gal(b1-4)GlcNAc(b1-3)Gal(b1-4)GlcNAc(b1-3)Gal(b1-4)GlcNAc(b1-2)Man(a1-3)]Man(b1-4)GlcNAc(b1-4)[Fuc(a1-6)]GlcNAc
# Outline: as §1
# [14] = target: Gal(b1-4)GlcNAc(b1-3)Gal(b1-4)GlcNAc(b1-3)Gal(b1-4)GlcNAc(b1-3)Gal(b1-4)GlcNAc(b1-2)Man(a1-3)[Gal(b1-4)GlcNAc(b1-3)Gal(b1-4)GlcNAc(b1-3)Gal(b1-4)GlcNAc(b1-3)Gal(b1-4)GlcNAc(b1-2)Man(a1-6)]Man(b1-4)GlcNAc(b1-4)[Fuc(a1-6)]GlcNAc
# Outline: as §1
# [15] = target: Gal(b1-4)GlcNAc(b1-3)Gal(b1-4)GlcNAc(b1-3)Gal(b1-4)GlcNAc(b1-3)Gal(b1-4)GlcNAc(b1-2)[Gal(b1-4)GlcNAc(b1-3)Gal(b1-4)GlcNAc(b1-3)Gal(b1-4)GlcNAc(b1-3)Gal(b1-4)GlcNAc(b1-6)]Man(a1-6)[Gal(b1-4)GlcNAc(b1-3)Gal(b1-4)GlcNAc(b1-3)Gal(b1-4)GlcNAc(b1-3)Gal(b1-4)GlcNAc(b1-2)Man(a1-3)]Man(b1-4)GlcNAc(b1-4)[Fuc(a1-6)]GlcNAc
# Outline: as §1
# [16] = target: Gal(b1-4)GlcNAc(b1-3)Gal(b1-4)GlcNAc(b1-3)Gal(b1-4)GlcNAc(b1-3)Gal(b1-4)GlcNAc(b1-3)Gal(b1-4)GlcNAc(b1-2)[Gal(b1-4)GlcNAc(b1-3)Gal(b1-4)GlcNAc(b1-3)Gal(b1-4)GlcNAc(b1-3)Gal(b1-4)GlcNAc(b1-3)Gal(b1-4)GlcNAc(b1-6)]Man(a1-6)[Gal(b1-4)GlcNAc(b1-3)Gal(b1-4)GlcNAc(b1-3)Gal(b1-4)GlcNAc(b1-3)Gal(b1-4)GlcNAc(b1-3)Gal(b1-4)GlcNAc(b1-2)Man(a1-3)]Man(b1-4)GlcNAc(b1-4)[Fuc(a1-6)]GlcNAc
# Outline: as §1
# [17] = target: Gal(b1-4)GlcNAc(b1-3)Gal(b1-4)GlcNAc(b1-3)Gal(b1-4)GlcNAc(b1-3)Gal(b1-4)GlcNAc(b1-3)Gal(b1-4)GlcNAc(b1-3)Gal(b1-4)GlcNAc(b1-2)Man(a1-3)[Gal(b1-4)GlcNAc(b1-3)Gal(b1-4)GlcNAc(b1-3)Gal(b1-4)GlcNAc(b1-3)Gal(b1-4)GlcNAc(b1-3)Gal(b1-4)GlcNAc(b1-3)Gal(b1-4)GlcNAc(b1-2)Man(a1-6)]Man(b1-4)GlcNAc(b1-4)GlcNAc
# Outline: as §1
# [18] = target: Gal(b1-4)GlcNAc(b1-6)[Gal(b1-3)]GalNAc
# Outline: as §1
# [19] = target: GalNAc(a1-3)GalNAc(b1-3)Gal(a1-4)Gal(b1-4)Glc
# Outline: as §1
# [20] = target: GalNAc(b1-4)GlcNAc(b1-2)Man(a1-3)[GalNAc(b1-4)GlcNAc(b1-2)Man(a1-6)]Man(b1-4)GlcNAc(b1-4)GlcNAc
# Outline: as §1
# [21] = target: GlcNAc(b1-2)[GlcNAc(b1-4)]Man(a1-3)[GlcNAc(b1-2)Man(a1-6)]Man(b1-4)GlcNAc(b1-4)GlcNAc
# Outline: as §1
# GlcNAc(b1-3)Gal(b1-4)Glc = target: GlcNAc(b1-3)Gal(b1-4)Glc
# Outline: as §1
# [22] = target: GlcNAc(b1-3)Gal(b1-4)GlcNAc(b1-3)Gal(b1-4)GlcNAc(b1-2)[GlcNAc(b1-3)Gal(b1-4)GlcNAc(b1-3)Gal(b1-4)GlcNAc(b1-6)]Man(a1-6)[GlcNAc(b1-3)Gal(b1-4)GlcNAc(b1-3)Gal(b1-4)GlcNAc(b1-2)Man(a1-3)]Man(b1-4)GlcNAc(b1-4)[Fuc(a1-6)]GlcNAc
# Outline: as §1
# [23] = target: GlcNAc(b1-3)Gal(b1-4)GlcNAc(b1-3)Gal(b1-4)GlcNAc(b1-3)Gal(b1-4)GlcNAc(b1-2)[GlcNAc(b1-3)Gal(b1-4)GlcNAc(b1-3)Gal(b1-4)GlcNAc(b1-3)Gal(b1-4)GlcNAc(b1-6)]Man(a1-6)[GlcNAc(b1-3)Gal(b1-4)GlcNAc(b1-3)Gal(b1-4)GlcNAc(b1-3)Gal(b1-4)GlcNAc(b1-2)Man(a1-3)]Man(b1-4)GlcNAc(b1-4)[Fuc(a1-6)]GlcNAc
# Outline: as §1
# [24] = target: GlcNAc(b1-3)Gal(b1-4)GlcNAc(b1-3)Gal(b1-4)GlcNAc(b1-3)Gal(b1-4)GlcNAc(b1-3)Gal(b1-4)GlcNAc(b1-2)[GlcNAc(b1-3)Gal(b1-4)GlcNAc(b1-3)Gal(b1-4)GlcNAc(b1-3)Gal(b1-4)GlcNAc(b1-3)Gal(b1-4)GlcNAc(b1-6)]Man(a1-6)[GlcNAc(b1-3)Gal(b1-4)GlcNAc(b1-3)Gal(b1-4)GlcNAc(b1-3)Gal(b1-4)GlcNAc(b1-3)Gal(b1-4)GlcNAc(b1-2)Man(a1-3)]Man(b1-4)GlcNAc(b1-4)[Fuc(a1-6)]GlcNAc
# Outline: as §1
# [25] = target: GlcNAc(b1-3)[GlcNAc(b1-6)]Gal(b1-4)GlcNAc
# Outline: as §1
# [26] = target: GlcNAc(b1-3)[GlcNAc(b1-6)]GlcNAc(b1-4)GlcNAc
# Outline: as §1
# [27] = target: GlcNAc(b1-4)Gal(b1-4)GlcNAc
# Outline: as §1
# [28] = target: GlcNAc(b1-4)GlcNAc(b1-4)GlcNAc(b1-4)GlcNAc(b1-4)GlcNAc(b1-4)GlcNAc
# Outline: as §1
# [29] = target: Man(a1-3)[Man(a1-6)]Man(b1-4)GlcNAc(b1-4)[Fuc(a1-6)]GlcNAc
# Outline: as §1
# [30] = target: Neu5Ac(a2-3)Gal(b1-3)GalNAc(b1-3)Gal(a1-4)Gal(b1-4)Glc
# Outline: as §1
# [31] = target: Neu5Ac(a2-3)Gal(b1-3)GlcNAc(b1-2)Man(a1-3)[Neu5Ac(a2-3)Gal(b1-3)GlcNAc(b1-2)Man(a1-6)]Man(b1-4)GlcNAc(b1-4)GlcNAc
# Outline: as §1
# [32] = target: Neu5Ac(a2-3)Gal(b1-4)GlcNAc(b1-2)[Neu5Ac(a2-3)Gal(b1-4)GlcNAc(b1-4)]Man(a1-3)[GlcNAc(b1-4)][Neu5Ac(a2-3)Gal(b1-4)GlcNAc(b1-4)Man(a1-6)]Man(b1-4)GlcNAc(b1-4)GlcNAc
# Outline: as §1
# [33] = target: Neu5Ac(a2-3)Gal(b1-4)GlcNAc(b1-3)Gal(b1-4)GlcNAc(b1-3)Gal(b1-4)GlcNAc
# Outline: as §1
# [34] = target: Neu5Ac(a2-3)Gal(b1-4)GlcNAc(b1-6)[Gal(b1-3)]GalNAc
# Outline: as §1
# [35] = target: Neu5Ac(a2-6)Gal(b1-4)GlcNAc(b1-2)Man(a1-6)[Man(a1-3)]Man(b1-4)GlcNAc(b1-4)GlcNAc
# Outline: as §1
# [36] = target: Neu5Ac(a2-6)Gal(b1-4)GlcNAc(b1-3)Gal(b1-4)[Fuc(a1-3)]GlcNAc(b1-3)Gal(b1-4)[Fuc(a1-3)]GlcNAc
# Outline: as §1
# [37] = target: Neu5Ac(a2-8)Neu5Ac(a2-3)[Gal(b1-3)GalNAc(b1-4)]Gal(b1-4)Glc
# Outline: as §1
# [38] = target: Neu5Ac(a2-8)Neu5Ac(a2-3)[GalNAc(b1-4)]Gal(b1-4)Glc
# Outline: as §1
# [39] = target: Neu5Ac(a2-8)Neu5Ac(a2-8)Neu5Ac
# Outline: as §1
binder,measurement,setting,value
B1,glycan array binding signal (z-score),[1],0.572
same,glycan array binding signal (z-score),[2],0.003
same,glycan array binding signal (z-score),[3],4.4
same,glycan array binding signal (z-score),[4],4.31
same,glycan array binding signal (z-score),[5],5.81
same,glycan array binding signal (z-score),[6],-0.357
same,glycan array binding signal (z-score),[7],-0.35
same,glycan array binding signal (z-score),Gal(a1-3)GalNAc,-0.387
same,glycan array binding signal (z-score),[8],-0.39
same,glycan array binding signal (z-score),[9],-0.355
same,glycan array binding signal (z-score),[10],-0.387
same,glycan array binding signal (z-score),[11],3.06
same,glycan array binding signal (z-score),[12],6.42
same,glycan array binding signal (z-score),[13],6.12
same,glycan array binding signal (z-score),[14],3.61
same,glycan array binding signal (z-score),[15],5.79
same,glycan array binding signal (z-score),[16],5.3
same,glycan array binding signal (z-score),[17],5.33
same,glycan array binding signal (z-score),[18],-0.305
same,glycan array binding signal (z-score),[19],0.169
same,glycan array binding signal (z-score),[20],-0.353
same,glycan array binding signal (z-score),[21],-0.354
same,glycan array binding signal (z-score),GlcNAc(b1-3)Gal(b1-4)Glc,-0.338
same,glycan array binding signal (z-score),[22],5.71
same,glycan array binding signal (z-score),[23],4.87
same,glycan array binding signal (z-score),[24],6.06
same,glycan array binding signal (z-score),[25],-0.41
same,glycan array binding signal (z-score),[26],-0.727
same,glycan array binding signal (z-score),[27],-0.2
same,glycan array binding signal (z-score),[28],-0.392
same,glycan array binding signal (z-score),[29],-0.357
same,glycan array binding signal (z-score),[30],0.798
same,glycan array binding signal (z-score),[31],-0.328
same,glycan array binding signal (z-score),[32],-0.314
same,glycan array binding signal (z-score),[33],2.12
same,glycan array binding signal (z-score),[34],-0.143
same,glycan array binding signal (z-score),[35],-0.357
same,glycan array binding signal (z-score),[36],-0.378
same,glycan array binding signal (z-score),[37],-0.355
same,glycan array binding signal (z-score),[38],-0.398
same,glycan array binding signal (z-score),[39],-0.396
